This passage reports growth results from PubChem BioAssay (NCI).

Where “and” joins values, the source holds several entries; their conditions need not be identical. Equal entries are not always repeated. The panel holds about 83,000 compounds, 20% with a hit somewhere; the sample as a whole holds those more often.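 Compound tested at a single concentration for 48 hours in 96-well plates; a percent growth value below 10 was scored as active.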 Calls of active or inactive are those of the source.

The subject of this assay is MDA-MB-468 breast. Put plainly: NCI-60 one-dose screen, 48 h (100 = growth as untreated, 0 = no growth, -100 = all killed). To be noted: 10 µM unless noted.
With `COc1ccc2[nH]c(C(=O)OCc3ccc4c(Cl)cc(Cl)c(O)c4n3)cc2c1`, the growth is -83.1% (active). To `CCOC(=O)c1cc(C(=O)c2ccc(OC)c(OC)c2)n2c1ccc1ccccc12` belongs 97% (inactive).

With `CCC(C)(c1ccc(O)c(C)c1)c1ccc(O)c(C)c1`, the growth was 70.1% (inactive).

For `N#C/C(=C\C=C\c1ccc(-c2cc(Cl)ccc2Cl)o1)c1nc2ccccc2s1`, the growth is 109% (inactive). For the molecule `C1=C2CNCC3=Cc4ccc5ccccc5c4OC23Oc2c1ccc1ccccc21`, the growth was 50.4% (inactive). Then `O=C(CSc1nc2sc3c(c2c(=O)n1-c1ccc(Cl)cc1)CCCC3)N/N=C/c1ccc(F)cc1`, with 129% (inactive); and `CCOc1ccc2c(S(=O)(=O)O)cccc2c1[N+](=O)[O-]`, with 104% (inactive) and 106% (inactive); and `CCCCn1c(=O)[nH]c2c(c1=O)C(c1ccc(Cl)cc1)c1c([nH]c(=O)n(CCCC)c1=O)N2`, with 108% (inactive).

On to `Cc1cccc2c1C[C@@]1(C2=O)C(c2ccc(C(C)(C)C)cc2)=NOS1=O` (some centres undefined), for which the growth is 88.2% (inactive).

`O=C(CCN1CCCC1)Nc1ccc2c(NCc3ccccc3)c3ccccc3nc2c1`: the growth was -37.1% (active). `O=C1CCC(N2C(=O)c3ccc(NS(=O)(=O)c4ccccc4OC(F)(F)F)cc3C2=O)C(=O)N1` (centres undefined): the growth is 10.1% (inactive). On to `COC(=O)c1c2c(c(C)[n+]([O-])c1C)C(=O)C(NCc1ccc(Cl)cc1)=CC2=O`, for which the growth was 39.8% (inactive). `Cc1nc(Nc2cccc(NC(=O)Nc3ccc(Cl)cc3)c2)c2ccccc2n1`: the growth was 75% (inactive). `CCOC(=O)c1ccc(NC(=O)Nc2ncc(Cl)cc2Cl)cc1`: the growth is 95.1% (inactive).
